Drawing on PubChem BioAssay, this text covers composite z-score and z-score for 17 molecules.

Experiment [1] concerns XIP peptide (Xip251-270) binding. The experiment in a line: small-molecule binders of XIP peptide, primary screen, biochemical, small-molecule microarray, fluorescence 635/667 nm, 0.1 µg/mL protein (AID 1182). To be noted: fluorescent protein binding, 635 nm, higher = more signal, called active from +8 up or from −8 down.
Experiment [2] deals with XIP peptide (Xip251-270). The experiment in a line: small-molecule binders of XIP peptide, primary screen, biochemical, small-molecule microarray, fluorescence 635/667 nm, 0.5 µg/mL protein (AID 1183). To be noted: small-molecule microarray binding, fluorescence 635 nm; higher = more signal.
A short description of experiment [3]: Plasmodium falciparum growth inhibition, primary screen, strain 3D7, DAPI fluorescence, 100 nL (AID 1184).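 Note: parasites grown inside human red blood cells in medium with human serum.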 The settings on record: P. falciparum 3D7 growth, 3 d, higher = more signal.
Experiment [4] has as its target Homeobox protein Hox-A13 (Mus musculus) (UniProt Q62424). The experiment in a line: inhibitors of HoxA13-DNA binding, primary screen, biochemical, fluorescence polarization, labeled oligonucleotide (AID 1185). To be noted: 15 min, higher = more signal, called active from +8 up or from −8 down.
A short description of experiment [5]: inhibitors of hydroxyurea-induced Chk1 phosphorylation, primary screen, imaging, HeLa, phospho-Chk1 antibody, percent positive cells (AID 1186). To be noted: hydroxyurea-induced phospho-Chk1 immunofluorescence imaging, higher = more signal.
Experiment [6] in a line: inhibitors of hydroxyurea-induced Chk1 phosphorylation, primary screen, imaging, HeLa, phospho-Chk1 nuclear intensity (AID 1187). To be noted: hydroxyurea-induced phospho-Chk1 immunofluorescence imaging, higher = more signal.

Calls of active or inactive are those of the source. Unless noted, the rule behind the calls is not given here.

Chain of Homeobox protein Hox-A13 (Mus musculus) (Q62424 whole entry, looked up): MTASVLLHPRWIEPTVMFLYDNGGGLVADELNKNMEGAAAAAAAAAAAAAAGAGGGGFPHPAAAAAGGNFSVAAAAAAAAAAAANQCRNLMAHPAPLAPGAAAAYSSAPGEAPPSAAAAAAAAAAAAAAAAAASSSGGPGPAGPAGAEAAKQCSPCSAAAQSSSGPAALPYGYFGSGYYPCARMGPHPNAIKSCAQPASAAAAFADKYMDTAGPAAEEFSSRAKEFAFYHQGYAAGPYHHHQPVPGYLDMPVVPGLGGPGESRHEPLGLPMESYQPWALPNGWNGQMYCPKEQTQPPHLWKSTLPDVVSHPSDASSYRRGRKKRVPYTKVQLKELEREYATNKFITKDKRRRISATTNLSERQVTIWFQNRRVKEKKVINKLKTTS

`CCN(CC)c1ccc(N2CC=CC34O[C@@H]5C=CCOC(=O)[C@@H]5[C@H]3C(=O)N(CCCCCO)[C@@H]4C2=O)cc1` (some centres not stated): the results for the composite z-score in experiment [1] and in experiment [2] were 0.614 (inactive) and -0.982, respectively. In addition, the z-score in experiment [3] was -0.232; in experiment [4], -5.05 (inactive); in experiment [5], -0.23 (inactive); in experiment [6] it was -0.33 (inactive).
With `COCCOC(=O)N1C(=O)[C@@]2(c3cc(C#CCCO)ccc31)[C@H](C(=O)NC[C@H](O)c1ccccc1)[C@H]1C(=O)O[C@H](c3ccccc3)[C@H](c3ccccc3)N1[C@@H]2c1ccc(OCCO)cc1`, the composite z-score in experiment [1] is -0.0001 (inactive); in experiment [2], 0.577. Moreover, the z-score in experiment [3] is -1.99; in experiment [4], -1.64 (inactive); in experiment [5], 0.0945 (inactive); in experiment [6], 0.298 (inactive).
In the case of `Cc1ccc(S(=O)(=O)N2CC(C(=O)O)=CCC2c2ccccc2)cc1` (configuration not stated), the composite z-score in experiment [1] is 0.624 (inactive); in experiment [2] it was 0.268. Moreover, the z-score in experiment [3] was -0.863; in experiment [4] it was -2.63 (inactive); in experiment [5], -0.557 (inactive); in experiment [6] it was -0.655 (inactive).
As to `C=C(/C(=C/C[C@@H](OC(C)=O)c1ccc(CO)o1)c1cnc2ccccc2c1)C(C)C`, the composite z-score in experiment [1] is 0.64 (inactive); in experiment [2] it was 0.764. The z-score in experiment [3] was -1.43; in experiment [4], -5.54 (inactive); in experiment [5] it was -0.0375 (inactive); in experiment [6], 0.0518 (inactive).
Take `C=C(CCCC)C(=O)CC[C@H](OC(=O)c1ccccc1-c1ccccc1C(=O)O)c1ccc(CO)o1`: the composite z-score in experiment [1] is 0.556 (inactive); in experiment [2], 0.582. Also, the z-score in experiment [3] is -0.714; in experiment [4], -6.05 (inactive); in experiment [5], -0.131 (inactive); in experiment [6] it was -0.23 (inactive).
Turning to `C#C[C@H](O[Si](C#CCCCCCC)(C(C)C)C(C)C)c1ccccc1`, the composite z-score in experiment [1] is 0.0004 (inactive); in experiment [2] it was -0.113. For the same molecule, the z-score is -1.32 in experiment [3], -1.2 (inactive) in experiment [4], -0.0616 (inactive) in experiment [5] and -0.0839 (inactive) in experiment [6].
`CCCCC(=O)N(Cc1ccccc1F)[C@@H]1CC(C(=O)NCCO)=C[C@H](Oc2c(I)cc(CO)cc2OC)[C@H]1O`: the composite z-score in experiment [1] was 0.466 (inactive); in experiment [2], 0.704. The z-score in experiment [3] is -1.66; in experiment [4], -7.53 (inactive); in experiment [5], 0.148 (inactive); in experiment [6], 0.545 (inactive).
On to `CCN(CC)c1ccc(N2CC=CC34O[C@@H]5/C=C\CCC(C)OC(=O)C5[C@H]3C(=O)N(CCCCCCO)[C@@H]4C2=O)cc1` (some centres not stated), for which the composite z-score in experiment [1] is 0.76 (inactive); in experiment [2], -0.0479. In addition, the z-score was 0.816 in experiment [3], -5.99 (inactive) in experiment [4], -0.632 (inactive) in experiment [5] and -0.767 (inactive) in experiment [6].
On to `COc1ccc([Si](C)(C)[C@@H]2[C@@H](CCn3cc([C@H](O)c4ccccc4)nn3)O[C@]3(C(=O)N(C)c4ccccc43)[C@H]2C)cc1`, for which the composite z-score in experiment [1] is -0.558 (inactive); in experiment [2] it was 0.679. Besides, the z-score was -1.13 in experiment [3], -6.22 (inactive) in experiment [4], 0.131 (inactive) in experiment [5] and -0.858 (inactive) in experiment [6].
As to `C=C(/C(=C/C[C@@H](OC(=O)c1ccncc1)c1ccc(CO)o1)c1cc(C(=O)OC)ccc1OC)C(C)C`, the composite z-score was 0.18 (inactive) in experiment [1] and 0.813 in experiment [2]. Further, the z-score in experiment [3] is -1.01; in experiment [4] it was -4.08 (inactive); in experiment [5], -0.471 (inactive); in experiment [6], 0.811 (inactive).
On to `CC(=O)N1Cc2ccccc2C[C@@]2(N=C(c3ccc(OCCCO)cc3)O[C@H]2c2ccccc2)C1=O`, for which the composite z-score in experiment [1] was 1.11 (inactive); in experiment [2], 0.887. Besides, the z-score is -2.24 in experiment [3], -3.3 (inactive) in experiment [4], -0.662 (inactive) in experiment [5] and -0.681 (inactive) in experiment [6].
As for `COC(=O)c1c(CC[C@@H](CO)NC(=O)Nc2ncn[nH]2)oc(C(=O)Cc2ccccc2)c1C(=O)OC`, the composite z-score in experiment [1] was 0.782 (inactive); in experiment [2], 0.883. The z-score in experiment [3] is 0.654; in experiment [4] it was -2.98 (inactive); in experiment [5] it was 0.498 (inactive); in experiment [6], -0.15 (inactive).
In the case of `C[C@]1(C(=O)NCC(F)(F)F)c2ccccc2C(=O)N(Cc2cc(F)cc(C(F)(F)F)c2)[C@H]1c1ccc(CO)cc1`, the composite z-score in experiment [1] is 0.362 (inactive); in experiment [2], 0.473. Besides, the z-score in experiment [3] was -1.31; in experiment [4] it was -3.68 (inactive); in experiment [5], 0.305 (inactive); in experiment [6] it was 0.388 (inactive).
Turning to `COCC1C2CC[C@H]3C(OCc4ccc(F)cc4C(F)(F)F)OC[C@]4(C)[C@H]3C2=C(CN4C(=O)OC(C)(C)C)[C@H](C)C1COC` (some centres not stated), the composite z-score was 1.84 (inactive) in experiment [1] and 0.761 in experiment [2]. Also, the z-score in experiment [3] is -1.06; in experiment [4] it was -3 (inactive); in experiment [5], -0.43 (inactive); in experiment [6] it was -0.0765 (inactive).
With `COCCOC(=O)N1C(=O)[C@@]2(c3ccccc31)[C@H](C(=O)N1CCCCCCC1)[C@H]1C(=O)O[C@H](c3ccccc3)[C@H](c3ccccc3)N1[C@@H]2c1ccccc1OCCO`, the composite z-score is 2.16 (inactive) in experiment [1] and 0.83 in experiment [2]. For the same molecule, the z-score in experiment [3] was -2.1; in experiment [4], 3.39 (inactive); in experiment [5], -0.26 (inactive); in experiment [6], -0.299 (inactive).
`CC(c1ccccc1)C(O)C1C=CC2C(=O)N(c3ccccc3)C(=O)C2N1Nc1ccccc1F` (configuration not stated): the results for the composite z-score in experiment [1] and in experiment [2] were -0.093 (inactive) and 0.583, respectively. The z-score was -0.436 in experiment [3], -1.51 (inactive) in experiment [4], -0.123 (inactive) in experiment [5] and 0.104 (inactive) in experiment [6].
As to `CCCCC(=C=CC[C@H](O)c1ccccc1OCCO)C[C@H](O)c1cc(Cl)cc(Cl)c1O`, the composite z-score in experiment [1] was 0.776 (inactive); in experiment [2] it was 0.832. The z-score in experiment [3] was -1.09; in experiment [4] it was -4.23 (inactive); in experiment [5], 0.0899 (inactive); in experiment [6], 1.23 (inactive).
